Screen size: about 220,000 compounds; about 16,000 (7.3%) were called active. A call without a number means that no potency is given here. Not shown: some 25% with an inconclusive outcome. For the sample, actives were picked, then their nearest neighbours and some compounds at random. Unmarked numbers belong to inactive results. Calls come from the whole dose curve; as a rule, active = well fitted inhibition curve with a large enough effect (not every such curve was filed as active); inconclusive = small, poorly fitted or top-dose-only effect, or another doubt; inactive = no such curve, though single readings can be large or run the other way.
Potency is the fitted concentration of half-maximal effect.

Aldehyde dehydrogenase 1A1 (Homo sapiens), sequence (P00352 whole entry, looked up): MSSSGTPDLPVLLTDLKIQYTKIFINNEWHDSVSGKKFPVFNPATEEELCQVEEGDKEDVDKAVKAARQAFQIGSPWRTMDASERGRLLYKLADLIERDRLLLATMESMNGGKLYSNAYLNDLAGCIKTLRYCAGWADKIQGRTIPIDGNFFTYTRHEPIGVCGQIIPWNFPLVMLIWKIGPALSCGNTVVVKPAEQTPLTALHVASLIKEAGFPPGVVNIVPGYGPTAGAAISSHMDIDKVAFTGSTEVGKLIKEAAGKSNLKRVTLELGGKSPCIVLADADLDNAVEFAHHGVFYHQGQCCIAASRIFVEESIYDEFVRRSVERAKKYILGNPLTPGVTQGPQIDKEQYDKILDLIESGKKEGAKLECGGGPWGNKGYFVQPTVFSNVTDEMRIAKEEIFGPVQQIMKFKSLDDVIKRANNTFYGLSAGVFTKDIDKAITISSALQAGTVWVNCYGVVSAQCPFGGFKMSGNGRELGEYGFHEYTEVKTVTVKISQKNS

This experiment has as its target Aldehyde dehydrogenase 1A1 (Homo sapiens) (UniProt P00352). Nature of the experiment: qHTS Assay for Inhibitors of Aldehyde Dehydrogenase 1 (ALDH1A1). To be noted: Purified ALDH1A1, NADH fluorescence, propionaldehyde substrate; series mostly up to 75.3 µM. (In general: Quantitative high-throughput screening tests each substance at several concentrations.)
Turning to `CC(Oc1ccc(Cl)cc1Cl)C(=O)/C=C/N(C)C` (stereo not given), the Potency result was “inactive”.
The same measure, in the same setting: then `CCc1nnc(NC(=O)c2sc3nc(C)cc(COC)c3c2N)s1`, with “inactive”; and `CCOC(=O)C(=O)C1C(=O)Nc2ccccc21` (stereo not given), with 14100 nM (active).
In the case of `O=C(O)c1ccccc1-c1ccccc1C(=O)NCc1cccnc1`, the Potency result was “inactive”.
Still for that read-out and setting: then `Cc1nc(C)c(C(=O)Nc2cccc(C)c2C)o1`, with 17800 nM (active).
Still for that read-out and setting: the same measure for `Cc1cccc(NC(=S)Nc2ccc(Br)cc2)c1`: “inactive”.
On to `O=C(CC1SCCNC1=O)Nc1ccc(Cl)cc1` (stereo not given), for which the Potency entry is “inactive”.
On the same count and under the same terms, then `Cc1cccc2c1N(CC(=O)OC(C)C)C(=O)C2=O`, with 20 nM (active).
As for `Cc1onc(C(=O)NN)c1-c1csc(COc2ccccc2)n1`, the Potency entry was “inactive”.
Consider `CC1(C)CC(=O)C(C2=NC(C)(C)Cc3ccccc32)=C(O)C1`, for which the Potency entry is “inactive”.
Still for that read-out and setting: then `CS(=O)(=O)N(CC(=O)NC1CCCC1)Cc1ccc(F)cc1`, with “inactive”; and `Cc1nc2ccccc2c(=O)n1CCCn1ccnc1`, with “inactive”.
Same read-out and setting: the same measure for `CC(C)CNC(=O)/C=C/C(=O)O`: “inactive”; for `CCCCC(CC)CNC(=O)C(=O)C1C(=O)Nc2ccccc21` (stereo not given): 2000 nM (active).
Turning to `COc1cccc(NC(=O)Cc2ccc(C)cc2)c1`, the Potency result was “inactive”.
Take `O=C(c1ccc(F)cc1)N1CCCC(c2nc(-c3cccs3)no2)C1` (stereo not given): the Potency result was “inactive”.
Still for that read-out and setting: the same measure for `O=C(CNC(=O)C(c1ccccc1)c1ccccc1)N/N=C\c1ccc2c(c1)OCO2`: “inactive”.
Regarding `COC(=O)C1=C(C(=O)OC)[C@@H]2N(Cc3ccccc3)c3ccccc3[C@@]23C[C@@H](C(=O)OC)N(S(=O)(=O)c2ccc(C(F)(F)F)cc2)C3=N1`, the activity, negative = inhibition is 3.2% [at 13.5 µM].
Take `O=C(C1CCCO1)N(c1ccc(F)cc1)C1C=CS(=O)(=O)C1` (stereo not given): the Potency result is “inactive”.
For the compound `Clc1ccc(C2=CSC3=Nc4cccc5cccc(c45)N23)cc1`, the Potency was 7940 nM (active).
In the case of `Cn1c(SCC(=O)NC2CCCCC2)nnc1-c1ccc(N)cc1`, the Potency result is “inactive”.
Consider `Cn1c(CCC(=O)Nc2ccccc2F)nnc1SCC(=O)Nc1ccccc1Cl`, for which the Potency result is “inactive”.
Consider `COc1ccccc1CNC(=O)C1Cc2ccccc2C(=O)O1` (stereo not given), for which the Potency result was “inactive”.
On the same count and under the same terms, the same measure for `CCN(CC)c1ccc2cc(C(N)=O)/c(=N\NC(=O)c3ccncc3)oc2c1`: “inactive”; for `CC(Oc1ccccc1)C(=O)NN1Cc2ccccc2C1=N` (stereo not given): “inactive”; for `O=C(CSc1ccc(-c2cccs2)nn1)Nc1ccccc1F`: “inactive”.
The same measure, in the same setting: the same measure for `COc1ccc(NC(=S)NCCN2CCC(C)CC2)cc1`: “inactive”; for `O=C(OCc1ccc([N+](=O)[O-])cc1)c1ccccn1`: “inactive”.
For `Cc1cc(N2CCOCC2)nc2ccc(NC(=S)N3CCN(Cc4ccccc4)CC3)cc12`, the Potency entry was “inactive”.
`Cc1ccccc1Nc1nc(N)nc(CSc2ccccc2)n1`: the Potency entry is “inactive”.
As to `CCS(=O)(=O)c1cc([N+](=O)[O-])c(Sc2ccccc2N)s1`, the Potency was 3550 nM (active).
Still for that read-out and setting: then `O=C(Nc1ccc(S(=O)(=O)Nc2ncccn2)cc1)c1cncc(Br)c1`, with “inactive”; and `Cc1ccc2nc(C)cc(N/N=C/c3ccc(F)cc3)c2c1`, with “inactive”; and `Cc1nc2sc(C(=O)c3ccccc3)c(N)c2c2c1CCCC2`, with 3980 nM (active).
The same measure, in the same setting: the same measure for `COC(=O)c1c(C(=O)OC)c2n(c1C)CCS2`: “inactive”; for `Brc1cc(/C=N/n2cnnc2)oc1Br`: “inactive”.
On the same count and under the same terms, the same measure for `CCOC(=O)C1=C(C)N=C2c3ccccc3C(=O)C2C1c1ccc(Br)cc1` (stereo not given): “inactive”; for `CCOc1ccccc1-n1c(SCC(=O)N2CCCC2)nnc1-c1ccoc1C`: “inactive”; for `CC(C)=CCC[C@]1(C)[C@@H](CC=C(C)C)C[C@@]2(CC=C(C)C)C(=O)[C@]1(C(=O)C(C)C)C(=O)C(CC=C(C)C)=C2O`: “inactive”.
As to `CC(C)=C1C2CCC1C1C(=O)N(NC(=O)c3ccco3)C(=O)C21` (stereo not given), the Potency entry is “inactive”.
On the same count and under the same terms, then `Cc1cnc(NC(=O)CSc2nnc(-c3ccccc3)n2Cc2ccccc2)s1`, with “inactive”; and `O=C(NNC(=S)NCCCN1CCOCC1)c1ccncc1`, with “inactive”.
The same measure, in the same setting: then `Cc1ccc(C)c(CSc2nc(-c3ccco3)nc3c2c(=O)n(C)c(=O)n3C)c1`, with “inactive”.
In the case of `CCn1c(COc2c(C)cccc2C)nnc1SCc1nc2ccccc2c(=O)[nH]1`, the Potency entry was “inactive”.
Still for that read-out and setting: the same measure for `O=C(NCc1ccco1)c1nn2cccnc2c1Cl`: “inactive”; for `Cc1c(CCC(=O)O)c(=O)oc2cc3occ(-c4ccccc4)c3cc12`: “inactive”; for `Cc1cccc2c1N(CCOc1ccccc1)C(=O)C2=O`: 224 nM (active).
Still for that read-out and setting: the same measure for `COc1cc(OC)cc(C(=O)OCC(=O)Nc2ccc(F)cc2F)c1`: “inactive”; for `Cc1ccc(S(=O)(=O)NCCC(c2ccccc2)c2ccccc2)cc1C(=O)O`: “inactive”; for `CCN(CC)C(=O)Cn1cc(S(=O)(=O)CC(=O)NCc2ccc3c(c2)OCO3)c2ccccc21`: “inactive”.
For `CCCCC(NC(=O)c1cccc(Br)c1)C(=O)O` (stereo not given), the Potency result was “inactive”.
For `O=C(Nc1ccc(N2CCN(C(=O)c3ccccc3)CC2)c(Cl)c1)c1cccnc1`, the Potency entry is “inactive”.
Same read-out and setting: then `CC(C)OC(=O)CN1C(=O)C(=O)c2ccccc21`, with 63.1 nM (active); and `COc1ccc(C(=O)Nc2cccnc2)cc1C(=O)Nc1cccnc1`, with “inactive”.
For the compound `Cn1c(-c2ccc(F)cc2)cnc1SCC(=O)NNC(=O)Cc1ccccc1`, the Potency entry is “inactive”.
Same read-out and setting: the same measure for `Cc1cc(C(=O)COC(=O)CNC(=O)c2ccc(F)cc2)c(C)n1Cc1ccco1`: “inactive”; for `NC(=O)C[n+]1cccc(C(N)=O)c1`: “inactive”; for `CN(C)c1ccnc(Nc2ccc(F)cc2)c1C#N`: “inactive”.
As for `Cc1ccc(NC(=O)OCCNC(=O)c2ccncc2)cc1`, the Potency entry was “inactive”.
On the same count and under the same terms, the same measure for `O=[N+]([O-])c1ccc(N2CCN(c3ccc(O)cc3)CC2)c(Cl)c1`: 7940 nM (active); for `Cn1c2c(c(=O)n(C)c1=O)[C@@H]1c3c(ccc4ccccc34)OC[C@@H]1CO2`: “inactive”; for `CC/C(Cc1ccccc1)=N/NC(=O)CCn1nnc2ccccc21`: “inactive”.
`CCN(CC)c1ccc2oc(=O)c(C)nc2c1`: the Potency was 1000 nM (active).
Same read-out and setting: then `COc1ccc(NC(=O)c2cccc(NC(=O)c3ccco3)c2)c(OC)c1`, with “inactive”.
The same measure, in the same setting: the same measure for `O=C(N/N=C1\CCSC1)c1cc(Cl)ccc1O`: “inactive”.
The same measure, in the same setting: then `Cc1ccc(N(NC(=O)C(C)(C)O)C(=O)c2ccccc2)cc1C`, with “inactive”; and `C=C/C1=C/Cc2ccccc2[C@H](C[N+](=O)[O-])C(C(=O)OC)(C(=O)OC)C1`, with “inactive”; and `CCOC(=O)/C=c1\s/c(=C\c2ccc(C#N)cc2)c(=O)n1CC(=O)Nc1cccc(C)c1C`, with “inactive”.
As for `CCOC(=O)CN1C(=O)C(=O)c2cc(C)ccc21`, the Potency is 178 nM (active).
The same measure, in the same setting: then `Cc1ccc(F)c(NC(=O)CCc2ccccc2)c1`, with “inactive”.

These data come from PubChem BioAssay AID1030 (National Center for Advancing Translational Sciences (NCATS), 2008).
